Sampled rows, rich in hits. Any-hit rate of the full collection: about 0.9%.
PPARg SRC-1 ag: agonists of human PPARgamma SRC-1 coactivator recruitment | 200,000 tested, 0.41% active | PPARgamma-SRC-1 coactivator recruitment biochemical assay | P37231 | activation, % at 8 µM; in the data active = activation above about 19%
Target sequence (P37231 whole entry, looked up): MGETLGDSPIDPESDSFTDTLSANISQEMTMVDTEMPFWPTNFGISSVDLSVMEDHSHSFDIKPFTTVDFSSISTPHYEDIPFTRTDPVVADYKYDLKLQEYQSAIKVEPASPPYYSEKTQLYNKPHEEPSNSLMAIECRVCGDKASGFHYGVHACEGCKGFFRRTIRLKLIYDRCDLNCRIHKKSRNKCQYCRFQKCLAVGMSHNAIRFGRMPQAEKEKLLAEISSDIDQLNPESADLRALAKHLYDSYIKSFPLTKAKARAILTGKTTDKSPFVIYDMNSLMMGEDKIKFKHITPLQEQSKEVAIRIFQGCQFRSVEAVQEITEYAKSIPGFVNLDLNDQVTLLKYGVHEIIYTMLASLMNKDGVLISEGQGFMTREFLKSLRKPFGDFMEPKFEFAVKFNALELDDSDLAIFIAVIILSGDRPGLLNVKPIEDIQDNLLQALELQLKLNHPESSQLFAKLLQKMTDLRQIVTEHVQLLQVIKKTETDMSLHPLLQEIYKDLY
PPARg SRC-3 ag: promotes SRC-3 coactivator recruitment by human PPARgamma | P37231 | biochemical PPARgamma/SRC-3 coactivator recruitment assay | activation, % at 8 µM | 200,000 tested, 0.26% active | AID 731; in the data active = activation above about 23%
SRC3 TRFRET art: counter-screen for PPARgamma SRC-3 recruitment agonists: TR-FRET artefact | TR-FRET ratio at 8 µM | AID 1048 | PPARgamma/SRC-3 format; hits give high values | 99,000 tested, 0.39% active
TR-FRET SRC-2 ct: counter-screen for PPARgamma SRC-2 recruitment agonists: TR-FRET artefact. 200,000 tested, 0.4% active. AID 1049. hits give high values. TR-FRET ratio at 8 µM
SRC1 TRFRET art: counter-screen for PPARgamma SRC-1 recruitment agonists: TR-FRET artefact. TR-FRET detection artefact counter-screen, emission ratio; hits give high values. TR-FRET ratio at 8 µM. 99,000 tested, 0.34% active. AID 1051; in the data active = TR-FRET ratio above about 2300
PPARg SRC2 recr: promotes SRC-2 coactivator recruitment by human PPARgamma. PPARgamma LBD-SRC-2 recruitment, biochemical. activation, % at 8 µM. 200,000 tested, 0.34% active. P37231; in the data active = activation above about 22%
PPARg SRC2 ag: confirmation of agonists of SRC-2 recruitment by human PPARgamma; shares compounds with PPARg SRC-3 ag; biochemical SRC-2 recruitment by PPARgamma; activation, % at 8 µM; 790 tested, 52% active; AID 1297; in the data active = activation above about 22%
PPARg SRC1 ag: human PPARgamma SRC-1 recruitment agonism, confirmation; shares compounds with PPARg SRC-3 ag; PPARgamma–SRC-1 coactivator recruitment biochemical assay; activation, % at 8 µM; 790 tested, 43% active; in the data active = activation above about 20%
PPARg SRC3 conf: confirmation of agonists of SRC-3 recruitment by human PPARgamma | activation, % at 8 µM | shares compounds with PPARg SRC-3 ag | 790 tested, 29% active | biochemical PPARgamma-SRC-3 coactivator recruitment, agonist mode; in the data active = activation above about 24%
A number is an active result; i = inactive; nt = no result given. Cut-off read from the data, not from the text of the source, unless noted: active = TR-FRET ratio above about 2000; inactive = the rest.

SMILES | PPARg SRC-1 ag | PPARg SRC-3 ag | SRC3 TRFRET art | TR-FRET SRC-2 ct | SRC1 TRFRET art | PPARg SRC2 recr | PPARg SRC2 ag | PPARg SRC1 ag | PPARg SRC3 conf
CCCCNC(=O)CSc1nc(CCC)nc2ccccc12 | 30.7 | 30.7 | i | i | i | i | i | 23.8 | i
CCCn1c(NC(=O)c2ccc(Br)cc2)nc2ccccc21 | 34 | i | nt | i | nt | i | nt | nt | nt
O=C(CN1CCCC(O)C1)N1c2ccccc2Sc2ccc(C(F)(F)F)cc21 (stereo not drawn) | i | i | nt | i | nt | i | nt | nt | nt
O=C(Nc1ccc2oc(-c3ccc4ccccc4c3)nc2c1)c1ccc2c(c1)OCCO2 | 27.1 | i | nt | i | nt | i | nt | nt | nt
CC(=O)Nc1cccc(NC(=O)c2cc(-c3cccnc3)nc3ccc(Br)cc23)c1 | i | i | nt | i | nt | i | nt | nt | nt
CCOc1ccc2c(c1)nc(SCC(=O)c1ccc(Br)s1)n2C | 20 | 28 | nt | i | nt | 29 | 35 | 26 | 25
CCN(CC)c1ccc2cc(-c3nc4ccccc4n3C)c(=O)oc2c1 | i | i | nt | i | nt | i | nt | nt | nt
CCOc1ccccc1-c1n[nH]c(=S)o1 | 28 | 50 | nt | 2292 | nt | 39 | 43 | 30 | 28
S=c1[nH]nc(-c2ccccn2)n1/N=C/c1ccc(-c2ccccc2Br)o1 | 69 | 69 | 4805 | 4475 | 5322 | 129 | 82 | 60 | 53
CCN(CC)C(=O)CC(c1ccc(F)cc1)c1ccc(OC(C)C)cc1 (stereo not drawn) | i | i | i | i | i | i | nt | nt | nt
COc1ccccc1C1C(C(=O)c2cc3ccccc3o2)=C(O)C(=O)N1CCN(C)C (stereo not drawn) | 20 | i | nt | 1988 | nt | i | i | i | i
Cc1c(C=O)c2ccccn2c1C(=O)c1cccs1 | i | i | i | i | i | i | nt | nt | nt
COc1cc(C2C(C(C)=O)=C(O)C(=O)N2CCN(C)C)ccc1O (stereo not drawn) | i | i | nt | i | nt | i | nt | nt | nt
O=C(C1=C(O)C(=O)N(CCc2ccccc2)C1c1ccncc1)c1cc2ccccc2o1 (stereo not drawn) | 21 | i | 2106 | 2092 | 2514 | 25 | 26 | i | i
O=C(CC1Nc2c3ccccc3nc(=S)n2C1=O)NC1CCCCC1 (stereo not drawn) | i | i | i | i | i | i | nt | nt | nt
O=C(Nc1nc(-c2ccco2)c(-c2ccco2)s1)C1CCC1 | i | i | i | i | 2403 | i | nt | nt | nt
Cc1ccccc1S(=O)(=O)Nc1nc2ccccc2nc1N1CCOCC1 | 25.5 | 33.8 | nt | 2102 | nt | 26.6 | 43.4 | 37.3 | 27.9
Cc1nn(-c2ccc(F)cc2)c(Cl)c1/C=C1\C(=O)Nc2ccccc21 | i | i | i | i | i | i | nt | nt | nt
CCOc1ccc2c(c1)nc(SCC(=O)c1cccs1)n2C | i | i | nt | i | nt | i | nt | nt | nt
CCCC(C)NC(=O)c1ccc(OCc2ccc(Cl)cc2)c(OC)c1 (stereo not drawn) | 62.2 | 57.0 | i | i | i | 23.1 | 30.9 | 55.6 | 48.1
Cc1ccc(C(=O)CSc2nc(-c3ccccc3)ccc2C#N)cc1 | i | i | i | i | i | i | nt | nt | nt
CCCCCCN1C=CC(=C/C=C(\C#N)C(=O)OCC)C=C1 | 20.7 | i | nt | i | nt | i | i | i | i
CCOC(=O)c1c(NC(=O)CSc2nc3cc(Cl)ccc3s2)sc(C(C)=O)c1C | i | i | i | i | i | i | nt | nt | nt
CC(=O)Nc1ccc(C(=O)Nc2ccc(S(=O)(=O)N3CCCC3)cc2)cc1 | i | i | i | i | i | i | nt | nt | nt
CSc1nc(Sc2ccccc2Cl)c2ccccc2n1 | 26.0 | 48.1 | nt | 2566 | nt | 53.6 | 34.2 | 21.9 | 24.4
COc1ccc(C(=O)NCCSc2ccccc2)cc1 | i | i | i | i | i | i | nt | nt | nt
Cc1nc(SCC(=O)NC(C)c2ccccc2)c2oc3ccccc3c2n1 (stereo not drawn) | i | i | nt | i | nt | i | nt | nt | nt
Cn1nc(-c2ccccc2)c(C(=O)Nc2ccc(Cl)cc2)c1Cl | i | i | nt | i | nt | i | nt | nt | nt
Cc1ccc(-c2ccc(C3C(C#N)=C(N)Oc4n[nH]c(C)c43)o2)cc1 (stereo not drawn) | i | i | nt | i | nt | i | nt | nt | nt
Cc1ccccc1CSc1ccc(-c2ccc3c(c2)OCO3)nn1 | i | i | i | i | i | i | nt | nt | nt
